An excerpt weighted towards active compounds, which were near 19% of everything screened.
HT1080-NT tox = qHTS for induction of synthetic lethality in tumor cells producing 2HG: qHTS for the HT-1080-NT fibrosarcoma cell line; HT-1080-NT fibrosarcoma viability, CellTiter-Glo ATP luminescence, 48 h; Potency, µM (series often up to 46.1 µM), inactives show at the highest dose activity, negative = less viability, usual class: cytotoxic; 360,000 tested, 1.6% active; AID 686970, 2013;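 note: NT is the 2HG producing partner of a matched IDH1 knockdown line; potency is the fitted concentration of half-maximal effect; 0% = DMSO-treated cells and -100% = media-only wells without cells; nearly all actives have a fitted effect of over 55% in size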
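Luminescent CellTiter-Glo readout after 48 hours of compound exposure at 37 degrees C defined viability of HT-1080-NT cells. Activity was normalized to DMSO wells and cell-free media wells; concentration-response curves were fitted and assigned curve classes.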
DT40 TDP1 CPT = qHTS for Inhibitors of human tyrosyl-DNA phosphodiesterase 1 (TDP1): qHTS in cells in presence of CPT; Potency, µM (titrated, usually from 46.2 µM), for inactives: at the highest dose activity change, negative = growth inhibition, actives largely listed as inhibitors; AID 686979, 2013; chicken DT40 Tdp1-/-;hTDP1 cells + 20 nM CPT, ATP luminescence, 48 h; 420,000 tested, 12% active; note: potency is the fitted concentration of half-maximal effect; nearly all actives have a fitted effect of over 55% in size
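Chicken DT40 Tdp1-/- cells stably complemented with human TDP1 were seeded at 400 cells/well in medium containing 20 nM camptothecin, exposed to pin-transferred compounds, and grown at 37 °C for at least 48 hr. Viability was read as ATP luminescence.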
uPA surface inh = qHTS for Inhibitors of Cell Surface uPA Generation; Potency, µM (series often up to 38.3 µM), for inactives: at the top dose activity change, negative = inhibition, hits mostly inhibitors; 330,000 tested, 0.31% active; cell surface uPA generation assay, qHTS; active = well fitted inhibition curve with a large enough effect; inconclusive = small, poorly fitted or top-dose-only effect; inactive = no such curve, though single readings can be large or run the other way; tested in mouse RAW 264.7 cells; note: potency is the fitted concentration of half-maximal effect; nearly all actives have a fitted effect of over 55% in size
TDP1 cell noCPT = qHTS for Inhibitors of human tyrosyl-DNA phosphodiesterase 1 (TDP1): qHTS in cells in absence of CPT. 420,000 tested, 15% active. Potency, µM (titrated, usually from 46.2 µM), without a hit: top-dose activity change, negative = growth inhibition, hits mostly inhibitors. DT40 Tdp1-/- hTDP1 cells, no CPT, ATP luminescence, 48 h; note: potency is the fitted concentration of half-maximal effect; nearly all actives have a fitted effect of over 55% in size
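Chicken DT40 Tdp1-/- cells complemented with human TDP1, screened without camptothecin (DMSO vehicle only), 400 cells/well. Compounds pin-transferred, cells incubated at 37 °C for at least 48 hr. Growth read as ATP-dependent luminescence (CellTiter-Glo, 30 min at RT).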
HT1080 IDH1KD tx = qHTS for induction of synthetic lethality in tumor cells producing 2HG: qHTS for the HT-1080-IDH1KD cell line; HT-1080 IDH1 knockdown viability, ATP luminescence, 48 h; Potency, µM (doses to about 46.1 µM), inactives show at the top dose activity, negative = toxicity, hits mostly cytotoxic; 360,000 tested, 2% active;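 note: potency is the fitted concentration of half-maximal effect; 0% = DMSO wells and -100% = cell-free medium wells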
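Using the IDH1-knockdown HT-1080 line run in the same batch and compound series as the NT line, viability after 48 h at 37 °C was determined by CellTiter-Glo luminescence and expressed as % activity.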
IL1B secr inh = qHTS for Inhibitors of Inflammasome Signaling: IL-1-beta AlphaLISA Primary Screen; 360,000 tested, 4.7% active; activity change, % at 57.5 µM; THP-1 LPS/ATP IL-1B secretion, AlphaLISA, 16 h; stronger effect = lower value; in the data active = activity change below about -50%; inconclusive = mostly about -30% to -49%
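Secreted IL-1B measured by AlphaLISA bead assay after 16 h compound exposure of THP-1 cells; compounds (final up to 57.5 uM) added 1 h before LPS (250 ng/mL) and ATP (1.25 mM) stimulation; lower signal means less secretion.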
The depositor's hits bear a star; ? = inconclusive; · = not tested or not shown. Unless noted, calls come from the whole dose curve; as a rule, active = well fitted curve in the direction sought with a large enough effect; inconclusive = small, poorly fitted or top-dose-only effect, or another doubt; inactive = no such curve, though single readings can be large; an effect the other way counts as inactive or inconclusive. Unless noted, % is set by controls: 0 for no effect and ±100 for the full control effect.

SMILES	HT1080-NT tox	DT40 TDP1 CPT	uPA surface inh	TDP1 cell noCPT	HT1080 IDH1KD tx	IL1B secr inh
CCOc1cc(Cl)c(S(=O)(=O)n2ccnc2)cc1Cl	·	-1%	·	-9%	·	·
COc1ccc(NC(=O)N(CCC(C)C)C(C)c2cccs2)c(OC)c1 (stereo not drawn)	·	?	·	18µM*	·	·
O=C(Cn1c(=O)n(Cc2ccco2)c(=O)c2c3c(sc21)CCCCC3)c1ccccc1	-12%	15µM*	2%	15µM*	-16%	14
CCS(=O)(=O)N1CCC(C(=O)O)CC1	-22%	-3%	1%	-1%	3%	8
Cc1cccc(Nc2nnc(-c3ccc(C)c(S(=O)(=O)NCC4CCCO4)c3)c3ccccc23)c1 (stereo not drawn)	·	23µM*	·	6.5µM*	·	·
O=C(c1ccc(F)cc1)C1CCN(C(=S)Nc2ccc(F)cc2)CC1	?	?	-9%	15µM*	0%	-26
COC(=O)Cc1ccc(N(Cc2ccccc2F)S(=O)(=O)c2ccc(C)cc2)cc1	1%	21µM*	-4%	18µM*	1%	22
Cc1csc(NC(=O)c2ccc(Cn3nc(C)c(Br)c3C)o2)n1	?	?	-5%	21µM*	-34%	-73*
O=C(NC1CC1)c1ccc2nc(-c3ccco3)c(-c3ccco3)nc2c1	·	?	·	13µM*	·	·
COCCn1c(=O)c(-c2ccc(OC)cc2)nc2cnc(OCc3ccccc3)nc21	·	-2%	·	14%	·	·
Cc1cccc2cc(CN(C(=O)c3ccc(-c4ccc(F)cc4)cc3)C3CC3)c(N3CCC(O)CC3)nc12	·	?	·	23µM*	·	·
Cc1nn(-c2ccccc2)c(Cl)c1CN(C(=O)CCl)c1ccc(Cl)cc1	7.3µM*	7.3µM*	-12%	6.5µM*	5.2µM*	-113*
O=C(NCCN1C(=O)S/C(=C\c2ccccc2F)C1=O)C1CCCN1C(=O)c1cccs1 (stereo not drawn)	0%	-26%	-2%	-50%	1%	?
COC(=O)[C@@]12C[C@@H](CC(=O)N3CCOCC3)C(=O)N(Cc3ccc4c(c3)OCO4)C1=CCC(C)(C)C2	-12%	?	·	-29%	-15%	-21
COc1ccc(C(=O)N2CCCC(C(=O)O)C2)c2ccccc12 (stereo not drawn)	3%	1%	3%	8%	3%	18
COc1cc2c(c(OC)c1OC)-c1c(cc3c(c1O)OCO3)C[C@@H](C)[C@@H](C)C2	-27%	23µM*	11µM*	?	-16%	-4
CC1(C(=O)Nc2cccc(Oc3ccccc3)c2)CCN1Cc1ccccc1OC(F)F (stereo not drawn)	-25%	?	·	?	-18%	-13
COc1ccc(-n2c(=O)cnc3cnc(Nc4ccccc4)nc32)cc1	·	?	·	-20%	·	·
COc1cccc(-c2nccc(NCc3ccccc3OC)n2)c1	·	-29%	·	?	·	·
CCCn1nc(C(=O)NCC(C)(C)N2CCOCC2)c2ccccc2c1=O	11%	-21%	4%	-15%	7%	5
Clc1ccc(Nc2nc(-c3ccccc3)c3cc(Cl)ccc3n2)cc1	·	5%	·	-7%	·	·
COC(=O)c1ccc2nc(-c3cccc(Br)c3)c(Cc3ccccc3OC)n2c1	10%	?	·	21µM*	12µM*	0
C=CCn1c(SC/C=C/c2ccccc2)nnc1-c1sc(N)nc1C	-4%	?	-1%	15µM*	1%	0
O=c1[nH]c(C2CCN(S(=O)(=O)Cc3ccccc3)CC2)nc2c1nnn2Cc1ccccc1	-3%	?	-3%	?	0%	-20
Cc1ccccc1NC(=O)c1ccccc1OCC(=O)Nc1ccc(Br)cc1	·	?	·	14µM*	·	·
SMILES	HT1080-NT tox	DT40 TDP1 CPT	uPA surface inh	TDP1 cell noCPT	HT1080 IDH1KD tx	IL1B secr inh
CCn1cc2nc(SCc3ccc(F)cc3)n(Cc3ccc(Cl)cc3)c(=O)c2n1	·	6.5µM*	·	3.3µM*	·	·
COc1ccccc1-c1cc(C(F)(F)F)nc(S(=O)(=O)CCCC(=O)NCc2ccc(F)cc2)n1	9.2µM*	2.9µM*	-5%	4.1µM*	16µM*	-100*
O=S(=O)(c1ccccc1)N1N=C(c2ccc(O)cc2)CC1c1ccco1 (stereo not drawn)	0%	8.2µM*	?	7.3µM*	-1%	20
COc1ccc(NC(=O)/C(Cl)=C(/Cl)S(=O)(=O)Cc2ccc(C)cc2)cn1	23µM*	0.52µM*	-10%	0.82µM*	8.2µM*	-119*
COc1ccccc1C(=O)N1CCCC(C)(C(=O)NS(=O)(=O)C2CC2)C1 (stereo not drawn)	9%	?	·	1.6µM*	22%	2
Cn1c(=O)[nH]c(=O)c2c1nc(N1CCCCCC1)n2Cc1cccc2ccccc12	12%	-21%	1%	16µM*	12%	-14
O=C1CC(c2ccccc2)CC(O)=C1C=Nc1ccc(Cl)cc1 (stereo not drawn)	-28%	-8%	-20%	-11%	-26%	-3
C[C@@H]1CN([C@@H](C)CO)C(=O)c2cc(Br)cnc2O[C@H]1CN(C)C(=O)Nc1ccc2c(c1)OCO2	9%	-3%	·	-11%	4%	9
O=[N+]([O-])c1ccc(N2CCCCC2)cn1	14%	-2%	6%	8%	12%	4
COc1ccc(S(=O)(=O)N2CCC[C@H]2C(=O)N2CCC[C@H]2C(=O)N[C@H](C)c2ccccc2)cc1C	12%	-4%	·	-22%	7%	10
CC(C)(C)OC(=O)COc1ccc(/C=N/NC(=O)CN2CCCCC2)cc1	13%	5%	5%	12%	8%	-3
CC1(C)C[C@@H]1C(=O)N/C(=C\CCCCSC[C@H](N)C(=O)O)C(=O)O	10%	-15%	1%	-10%	2%	20
COc1ccc(Cl)cc1C=CC=NNS(=O)(=O)c1ccc(C)cc1	9%	18µM*	1%	16µM*	7%	-4
CCOC(=O)c1ccc(NC(=O)N2CCN(CCc3ccccc3)CC2)cc1	-42%	-19%	·	?	?	-16
Cn1c(=O)c(=O)n(C)c2cc(S(=O)(=O)Nc3ccc(Cl)c(C(F)(F)F)c3)ccc21	·	-13%	·	-2%	·	·
c1cncc(-c2nc(NCc3ccco3)c3ccccc3n2)c1	0%	-25%	4%	?	-14%	-29
CCOC(=O)C1(CCOc2ccccc2)CCN(Cc2ccc(COC)o2)CC1	-6%	7.3µM*	-5%	?	-8%	-57*
